Some test systems named below: NCI-H23 lung; NCI-H226 lung; NCI-H322M lung; HOP-62 NSCLC; NCI-H460 lung; HOP-92 NSCLC; NCI-H522 lung; A549/ATCC NSCLC; 786-0 renal; COLO 205 colon; DU-145 prostate; K-562 leukemia; MALME-3M melanoma; MDA-MB-231 breast; SF-268 CNS; SF-539 CNS; UACC-257 melanoma; M14 melanoma; SF-295 CNS; RXF 393 renal.
Holding throughout (assay): NCI-60 one-dose screen, 48 h (100 = growth as untreated, 0 = no growth, -100 = all killed)
Conditions in all cases: 10 µM unless noted

In PubChem BioAssay (NCI) one finds growth data, which are given here for 9 molecules.

Each structure is given as a SMILES string. About 83,000 compounds went through this panel and 20% of them were active in at least one assay; those are over-represented in the sample as a whole.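 Interpretation: 100, growth as untreated; towards 0, rising growth inhibition; 0, no net growth; 0 to -100, cell death. Compounds scoring below 10 were considered active.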 Unmarked numbers belong to inactive results. Active and inactive are the calls of the source.

In the case of `O=C(NC(Cc1ccccc1)C(=O)CCl)OCc1ccccc1` (centres undefined), the growth was 69.4% in the assay with NCI-H23 lung; 54.4% with NCI-H226 lung; 111% in the assay with NCI-H322M lung; 87.1% in the assay on HOP-62 NSCLC; 69.6% in the assay on NCI-H460 lung; 73% with HOP-92 NSCLC. The growth in the assay with NCI-H522 lung was 6.56% (active); in the assay with A549/ATCC NSCLC it was 116%; with 786-0 renal, 79.8%; in the assay on COLO 205 colon, 80.2%; in the assay on DU-145 prostate, 93.5%; with K-562 leukemia, 13.7%. In addition, the growth was 72.4% in the assay with MALME-3M melanoma; 73.9% in the assay on MDA-MB-231 breast; 63.2% in the assay on SF-268 CNS; 62.4% in the assay with SF-539 CNS; 87.2% in the assay with UACC-257 melanoma; 80.1% in the assay on M14 melanoma.
Regarding `O=C(N/N=C/c1ccc(O)cc1O)c1cccnc1`, the growth with NCI-H23 lung is 45.3%; with NCI-H226 lung, 70.5%; in the assay on NCI-H322M lung, 29.9%; in the assay on HOP-62 NSCLC it was 43.2%; with NCI-H460 lung it was 10.9%; in the assay on HOP-92 NSCLC, 56.4%. The growth is -6.04% (active) with NCI-H522 lung; 46.4% with A549/ATCC NSCLC; 37.9% in the assay with 786-0 renal; 23.4% in the assay on COLO 205 colon; 48.4% with DU-145 prostate; 26.7% in the assay with K-562 leukemia. Besides, the growth with MALME-3M melanoma was 61.8%; with MDA-MB-231 breast, 62.5%; with SF-268 CNS it was 43.6%; with SF-295 CNS it was 15.6%; with SF-539 CNS, 29.5%; with UACC-257 melanoma it was -3.63% (active). Also, the growth with M14 melanoma is 39.3%.
With `CN1CCCCC1CCN1c2ccccc2Sc2ccc(Br)cc21` (centres undefined), the growth was 77.4% in the assay on NCI-H23 lung; 89.9% in the assay with NCI-H226 lung; 59.1% in the assay on NCI-H322M lung; 85.7% with HOP-62 NSCLC; 64.9% in the assay on NCI-H460 lung; 45.5% in the assay on HOP-92 NSCLC. Moreover, the growth was 62.9% in the assay on NCI-H522 lung; 67.5% with A549/ATCC NSCLC; 55% with 786-0 renal; 51.5% in the assay on COLO 205 colon; 77.9% in the assay on DU-145 prostate; 2.32% (active) in the assay with K-562 leukemia. The growth with MALME-3M melanoma is 78.4%; with MDA-MB-231 breast, 67.6%; with SF-268 CNS it was 66.3%; in the assay with SF-295 CNS, 59.6%; with SF-539 CNS, 95.9%; in the assay on UACC-257 melanoma, 70.7%. In addition, the growth in the assay on M14 melanoma was 49.1%.
With `CCOC(=O)CC(C)=N`, the growth is 118% with NCI-H23 lung; 106% in the assay on NCI-H226 lung; 121% in the assay on NCI-H322M lung; 107% in the assay with HOP-62 NSCLC; 109% in the assay with NCI-H460 lung; 99.4% in the assay with HOP-92 NSCLC. In addition, the growth in the assay on NCI-H522 lung was 92%; with A549/ATCC NSCLC, 101%; in the assay with 786-0 renal, 103%; with COLO 205 colon, 108%; in the assay with DU-145 prostate, 121%; in the assay on K-562 leukemia, 110%. For the same molecule, the growth in the assay on MALME-3M melanoma is 99.9%; with MDA-MB-231 breast, 103%; in the assay on SF-268 CNS it was 130%; in the assay with SF-295 CNS it was 111%; in the assay on SF-539 CNS, 97.6%; with UACC-257 melanoma, 102%. Also, the growth in the assay with M14 melanoma is 102%.
With `COC1C/C(=N\O)C2OC(c3ccccc3)OCC2O1` (centres undefined), the growth in the assay on NCI-H23 lung is 101%; in the assay on NCI-H226 lung, 103%; in the assay with NCI-H322M lung, 99.9%; with HOP-62 NSCLC, 114%; in the assay with NCI-H460 lung, 112%; in the assay with HOP-92 NSCLC, 90.7%. In addition, the growth in the assay on NCI-H522 lung was 97.3%; with A549/ATCC NSCLC, 88.3%; with 786-0 renal, 104%; in the assay on COLO 205 colon it was 107%; in the assay with DU-145 prostate, 109%; in the assay on K-562 leukemia it was 97.3%. Besides, the growth in the assay on MALME-3M melanoma was 100%; with MDA-MB-231 breast, 105%; in the assay on SF-268 CNS it was 109%; with SF-539 CNS it was 101%; in the assay with UACC-257 melanoma, 68.1%; in the assay on M14 melanoma, 104%.
With `CCCCN(CC)CCCCCCCCCCN1CCCc2cc(OC)ccc21`, the growth with NCI-H23 lung is 13.2%; in the assay on NCI-H226 lung, 103%; with NCI-H322M lung, 54.2%; with HOP-62 NSCLC, 106%; in the assay on NCI-H460 lung, 28.5%; with HOP-92 NSCLC, 31.8%. Also, the growth in the assay on NCI-H522 lung is 38.8%; in the assay on A549/ATCC NSCLC, 91%; in the assay on 786-0 renal, 60.4%; in the assay with COLO 205 colon it was 83.4%; in the assay with DU-145 prostate, 48.5%; with K-562 leukemia, -38.7% (active). The growth in the assay with MALME-3M melanoma was -28.6% (active); with RXF 393 renal, 92.7%; in the assay with SF-268 CNS, 49.7%; in the assay with SF-295 CNS, 43.5%; in the assay on SF-539 CNS, 93.1%; in the assay on UACC-257 melanoma it was 103%. Also, the growth in the assay on M14 melanoma is 88.2%.
For the molecule `COc1cccc2c1C(=O)c1c(O)c3c(c(O)c1C2=O)C[C@@](O)(/C(C)=N/NC(=O)c1ccc(Cl)cc1)C[C@@H]3OC1CC(N)C(O)C(C)O1` (some centres undefined), the growth is -39.7% (active) in the assay with NCI-H23 lung; -39.4% (active) in the assay with NCI-H226 lung; -35.3% (active) in the assay on NCI-H322M lung; -17% (active) in the assay with HOP-62 NSCLC; -21.8% (active) with NCI-H460 lung; -6.16% (active) in the assay on HOP-92 NSCLC. Further, the growth in the assay with NCI-H522 lung is -70.1% (active); with A549/ATCC NSCLC, -32.8% (active); in the assay on 786-0 renal it was -6.44% (active); in the assay with COLO 205 colon it was -81.4% (active); in the assay on DU-145 prostate, -0.501% (active); in the assay on K-562 leukemia it was -19.5% (active). Also, the growth was -74.6% (active) in the assay with MALME-3M melanoma; -1.48% (active) in the assay on MDA-MB-231 breast; -54.8% (active) in the assay on SF-268 CNS; -60.4% (active) in the assay on SF-295 CNS; -45.5% (active) with SF-539 CNS; -57.1% (active) in the assay with UACC-257 melanoma. Besides, in the assay with M14 melanoma, the growth was -60% (active).
For the molecule `N#Cc1ccc(NC(=O)Nc2ccc(Cc3ccc(NC(=O)Nc4ccc(C#N)cc4)cc3)cc2)cc1`, the growth was -4.62% (active) in the assay on NCI-H23 lung; 37.7% in the assay on NCI-H226 lung; 63.3% in the assay with NCI-H322M lung; 50.2% in the assay on HOP-62 NSCLC; 17.2% with NCI-H460 lung; 46.8% with HOP-92 NSCLC. In addition, the growth with NCI-H522 lung is 28.2%; in the assay on A549/ATCC NSCLC, 41.3%; in the assay on 786-0 renal, 49.3%; with COLO 205 colon it was 29.5%; in the assay on DU-145 prostate, 40.5%; with K-562 leukemia, 11.5%. Moreover, the growth in the assay with MALME-3M melanoma was 27.5%; with RXF 393 renal it was 51.4%; in the assay on SF-268 CNS, 44.5%; with SF-295 CNS it was 12.1%; in the assay with SF-539 CNS, 50.7%; with UACC-257 melanoma, 26.3%. Besides, the growth in the assay on M14 melanoma was 37.2%.
For `c1c2c(cc3c1OCO3)Cc1cc3c(cc1Cc1cc4c(cc1C2)OCO4)OCO3`, the growth with NCI-H23 lung was 109%; in the assay on NCI-H226 lung it was 105%; in the assay with NCI-H322M lung, 109%; with HOP-62 NSCLC it was 109%; in the assay with NCI-H460 lung, 104%; in the assay with HOP-92 NSCLC it was 96.7%. Besides, the growth with NCI-H522 lung was 94.2%; in the assay on A549/ATCC NSCLC, 91.6%; in the assay on 786-0 renal, 110%; in the assay with COLO 205 colon, 114%; with DU-145 prostate, 121%; with K-562 leukemia, 117%. For the same molecule, the growth in the assay on MALME-3M melanoma was 116%; in the assay on MDA-MB-231 breast it was 116%; in the assay with SF-268 CNS, 111%; with SF-295 CNS, 95.8%; in the assay with SF-539 CNS it was 97.9%; with UACC-257 melanoma, 84.6%. Also, the growth in the assay on M14 melanoma was 104%.
